Results from ChEMBL document CHEMBL4888484, “Replenishing the malaria drug discovery pipeline: Screening and hit evaluation of the MMV Hit Generation Library 1 (HGL1) against asexual blood stage Plasmodium falciparum ,using a nano luciferase reporter read-out” (2022).
The whole screen tested about 150,000 compounds, of which about 540 (0.36%) showed an effect of 50% or more. This excerpt belongs to a sample that is enriched for strong results.

These molecules were tested on Plasmodium falciparum (assay: Primary screen in NF54 nanoGlo assay, in single point, at 2uM, 72h; a lower Z score goes with more inhibition). Conditions: timepoint 72 hour.
Format: functional, Erythrocyte

Compound	% Inhibition	Z score
O=C(CN1CCCCC1)Nc1cc(C2CC2)nn1-c1ccccc1	1%	-0.24
COc1ccc(OC)c(-n2c(-c3ccccc3)cc(C(=O)N3CCN(Cc4ccccc4)CC3)c2C)c1	-8%	1.09
COc1cccc2c(Nc3ccc(C(=O)O)cc3)cc(C)nc12	-3%	0.28
CCN1CCN([C@H]2CCN(c3cc(Cl)ccc3C#N)C2)CC1	-9%	1.34
Cc1cccc(CN2CCC[C@H](C(=O)c3ccc4c5c(cccc35)CC4)C2)n1	58%	-11.5
c1cc(-c2nc3cc4ccccc4cc3[nH]2)nc(-c2nc3cc4ccccc4cc3[nH]2)c1	100%	-18.05
CN(C)Cc1ccc(NC(=O)c2cc(F)cc3c(=O)c4cc(F)ccc4[nH]c23)cc1	77%	-11.59
Cc1cccc(Cn2c(C(=O)Nc3ccccc3)cc3cc(NC(=O)C4CCC4)ccc32)c1	13%	-2.41
C[C@H](Nc1nc2nonc2n2nnnc12)c1ccccc1	27%	-3.54
COc1cccc(S(=O)(=O)N2CCC(OCCOc3ccccc3)CC2)c1	53%	-0.06
O=c1c2cc(F)ccc2c(Br)cn1CC1(CO)COC1	20%	-2.48
CCC(C)C(NC(=O)C1CCC(C)CC1)C(=O)NC1CCN(Cc2ccccc2)CC1 (centres undefined)	-3%	0.32
CC(Nc1ccc(C#N)nc1)C1CCCOC1 (centres undefined)	1%	-0.15
CCc1cc(C(=O)N2CCN(C/C=C/c3ccccc3)CC2)cc(=O)[nH]1	0%	0.04
O=C(C1CCC(C2CC2)N1)N1CCC2(CCc3ccccc3C2=O)CC1 (centres undefined)	1%	-0.19
Cc1cc(Nc2ccc(C)c(Cl)c2)c2cccc(C)c2n1	23%	-2.05
Cc1cc(-c2cncc(CN3CCC(C(N)=O)CC3)c2)ccc1F	-2%	0.18
CCOC(=O)c1ncc(Cl)c(C#N)c1Cl	50%	0.88
Fc1ccc(Cc2nnc3n2CCCC3)cc1	3%	-0.52
CCc1ccc(NC(=O)[C@H](C)N2CCC(NS(=O)(=O)c3cccs3)CC2)cc1	76%	-7.11
OC1(c2csc(CN3CCOCC3)n2)CCN(Cc2ccccn2)CC1	-9%	1.39

Compound	% Inhibition	Z score
COc1ccc(C[C@@]2(CCC(=O)N3CCCCC3)CCC(=O)N2)cc1	4%	-0.58
Cn1c(C(=O)Nc2cc(F)ccc2NC(=O)c2ccccn2)cc(Cl)c1Cl	-27%	2.71
Cc1nsc2ncc(C(=O)N3CCC(C)CC3)c(N3CCC(C(=O)Nc4cc(F)ccc4F)CC3)c12	60%	-4.06
O=C(NC1=NN2C(=NC(c3ccc(Cl)cc3)=C[C@H]2c2ccc(F)cc2)N1)c1ccc(Cl)cc1	48%	-9.04
Cn1nccc1CNC(CO)CC(O)C(C)(C)C (centres undefined)	-3%	0.38
CC(=O)Nc1ccc(C)cc1S(=O)(=O)N1CC=C(c2c(C)n(Cc3ccc(Cl)cc3)c3ccccc23)CC1	-14%	1.87
CCN(C)C1(CNC(=O)c2ccc(-c3cnccn3)cc2)CCCC1	-14%	2.04
COc1ccc(-c2cc3c(=O)n(CCNC(=O)Cc4ccc(F)cc4)ccn3n2)cc1	-7%	1.17
C[C@H]1CCN(c2nc(-c3ccccn3)nc3c2CCC3)C1	90%	-12.13
Cc1cccc(C(=O)ON2C(=O)CCC2=O)c1	39%	1.28
C[C@@H]1CC[C@H](CO)N1C(=O)Cc1cccc(C(F)(F)F)n1	3%	-0.37
Cc1nn(-c2nc3ccccc3[nH]2)c2c1[C@@H](c1c(C)sc3ccccc13)CC(=O)N2	4%	-0.46
CC1CCCN(C(=O)C2CCC2)C1CN (centres undefined)	-3%	0.43
CN1CCC(NC(=O)NCC2(CO)CCC2)C1c1ccccc1 (centres undefined)	-12%	2.33
CC(C)(C)n1nc2nc(NCCN3CCCCC3)nc(-c3ccc(F)c(Cl)c3)c2c1N	75%	-7.01
C[C@@H](C(=O)Nc1ccc(F)cc1)N1CCC(NS(=O)(=O)c2cccs2)CC1	32%	-3.04
O=C(c1ccccc1F)N1CCN(C(=O)c2nnn3c2CO[C@H](c2ccc(Cl)cc2)C3)CC1	-24%	2.19
Cc1ccc(S(=O)(=O)NCCn2c3ccccc3c3c(C)cc(C)nc32)cc1	-5%	0.73
Cc1cc(=O)n(CC(=O)N2CCCC[C@@H]2CCc2ccccc2)nc1C	-18%	3.31
COC1CCCC(CC(=O)NC2CC(=O)N(C)C2)C1 (centres undefined)	2%	-0.4
Clc1cccc(-c2ccc(CNC3CCCCC3)o2)c1	-9%	1.31

Compound	% Inhibition	Z score
Cc1cc(CNC(=O)N[C@@H]2CCc3cc(F)ccc32)on1	-7%	0.96
C[C@H](Nc1nc(N(C)C)nc2ccccc12)c1ccccc1	-5%	0.67
O=C(Cc1ccc(Cl)cc1)Nc1cnc(-n2ccnc2)nc1	4%	-0.61
C[C@]1(C(=O)Nc2cn[nH]c2)CCCN(C(=O)c2ccccc2)C1	-8%	1.66
Cc1nn(-c2cnc(N)cn2)c(C)c1Cc1ccccc1	-7%	0.91
CCN(CC)CC(O)COc1c(Br)cc(C(C)(C)c2cc(Br)c(OCC(O)CN(CC)CC)c(Br)c2)cc1Br (centres undefined)	99%	-13.36
c1cnc(NCc2cnc(N3CCCC3)s2)cn1	-3%	0.38
CNC(=O)Nc1cccc(NC(=O)c2cncc(-c3cnn(C)c3)c2)c1	24%	-3.15
COc1ccc(C[C@@H]2C3=C(CCCC3)CCN2C(=O)c2cc(C)on2)cc1	-5%	0.97
Cc1ccc(-c2n[nH]c3c2cnc2ccc(C)cc23)cc1	-5%	0.82
C[C@H](NC(=O)c1cncc(O)c1)c1nncn1C	-4%	0.69
COc1ccccc1N(Cc1ccccc1)C1=NC(=[N+](Cc2ccccc2)c2ccccc2OC)c2ccccc21	73%	-6.15
CC(C)N(C)C(=O)C1CCN(C(=O)[C@@H](N)C(C)(C)C)CC1	-1%	0.1
CCC(CC)C(=O)N(Cc1ccc(-c2ccc(Cl)cc2)o1)[C@H]1CCS(=O)(=O)C1	-7%	0.86
CC1C(C(F)(F)F)OCCN1C(=O)NC1CCCC1Cc1ccccn1 (centres undefined)	-4%	0.71
CNc1nc(N2CCOCC2)nc2ccccc12	2%	-0.34
Cc1cccc([C@@H](NC(=O)CC2OCCCO2)C(F)(F)F)c1	3%	-0.38
COc1ccc(-c2cnc3n2CCCC3)cc1	-23%	2.75
CCC(=O)NC1=NN2C(=NC(c3ccc(Cl)cc3)=C[C@H]2c2ccc(F)cc2)N1	5%	-0.64
COCCNC(=O)CCc1cn(-c2ccccc2)nc1-c1ccc2c(c1)OCO2	-10%	1.35
CC(NCC(O)Cn1c(-c2ccccc2)c(-c2ccccc2)c2ccc3ccccc3c21)c1ccccc1 (centres undefined)	88%	-10.69

Compound	% Inhibition	Z score
COc1cc(CN2C(=O)C(C)C(C)C2=O)ccn1 (centres undefined)	-12%	1.96
CC(C)c1cc(NCCCn2ccnn2)nc(N)n1	-5%	0.75
Cc1ccc(CNC(=O)CC2CC2)c2cccnc12	-16%	2.46
COc1ccc(C(=O)Nc2ccc3nc4c(c(Nc5ccc(OC)c(OC)c5)c3c2)CCCC4)c(OC)c1	-8%	0.97
COC(=O)c1cn(CCc2cn3ccccc3n2)cc2c(O)nnc1-2	-7%	0.84
CCc1nc2c(C(=O)N3CCOc4c(C)cc(C)cc43)ccnc2[nH]1	71%	-10.67
CC(C)(C)OC(=O)N1CCC[C@@H]1CNC1CC1	-7%	0.86
Nc1ncc(C(=O)N2CCC3(CCCC3)C2)s1	6%	-0.8
Cc1nc(CC(=O)Nc2cc(C3CC3)nn2-c2ccccc2)cs1	38%	-0.78
Cc1nn(C(F)F)cc1-c1ccc(C(=O)N[C@H]2CCCC[C@@H]2O)cc1	1%	-0.28
CC(C)(C)[C@H]1CCc2c(sc(NC(=O)CN3CCCC3)c2C#N)C1	10%	-1.29
COc1ccc(CCc2nc(NC(=O)C(C)C)n[nH]2)cc1OC	13%	-1.63
CCCCN(C)c1cc([C@H]2C[C@@H](N)C2)nc(N)n1	-3%	0.38
Cc1noc(Cl)c1CC(=O)N1CCCC(C)(C)CC1	44%	-6.85
Cc1nn(C(C)C)c(C)c1CN(C)C(=O)c1cc(C#N)c[nH]1	0%	-0.07
O=C(Cn1nc(-n2cccn2)ccc1=O)NCc1ccco1	-7%	1.27
Cc1ccc2nc(-c3cnoc3C)cn2c1	0%	0.04
CCCCN(CC)C(=O)Nc1cc(Cl)c(OC)cc1OC	1%	-0.07
CCn1c(-c2cc(NC(=O)c3cc(C)cc(C)c3)[nH]n2)cc2ccc(OC)cc21	17%	-1.96
